Source: PubChem
ATXN2 expr inh: Primary qHTS for Inhibitors of ATXN expression | Potency, µM (top dose mostly 57 µM), most hits filed as inhibitors | AID 1745845, 2022 | 360,000 compounds, 0.72% hits | HEK-293 ATXN2-luciferase reporter, luminescence, 24 h; further: nearly all actives have a fitted effect of over 55% in size
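qHTS (up to 57 uM final) was run with 24 h compound exposure of reporter cells at 37 °C. Each well was multiplexed: SteadyGlo luminescence measured ATXN2-luciferase expression after a fluorogenic Gly-Phe-AFC viability readout (25 uM final).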
A549 tox: Nrf2 qHTS screen for inhibitors: counterscreen for cytotoxicity; A549 ARE-Fluc cells, CellTiter-Fluor viability, 18-24 h; Potency, µM (titrated, usually from 46 µM), usual class: inhibitors; 390,000 compounds, 0.16% hits
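A549 ARE_Fluc cells in 5% FBS OPTI-MEM were exposed to compounds in concentration-response for 18-24 h at 37 deg C. Viability was read by CellTiter-Fluor fluorescence (Ex 405/Em 525) after 30 min, before the luciferase read.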
HepG2 viability: qHTS for Inhibitors of TGF-b: Cytotox Counterscreen; HepG2 CAGA-GFP viability, ATP luminescence, 18 h; Potency, µM (top dose mostly 46.1 µM), most hits filed as cytotoxic; 410,000 compounds, 0.76% hits; AID 588856, 2011
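HepG2 CAGA-GFP cells (1000/well, DMEM with 1% FBS) received compound, then TGF-beta at 500 pg/mL final, and were incubated 18 hours at 37 degrees C. Viability was read by CellTiter-Glo luminescence. Media-only wells were set as complete cell-killing and DMSO as no toxicity.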
Nrf2 block: Nrf2 qHTS screen for inhibitors | A549 ARE-Fluc reporter, luciferase luminescence, 18-24 h | Potency, µM (highest dose often 46 µM), usual class: inhibitors | 360,000 compounds, 2.1% hits; further: nearly all actives have a fitted effect of over 60% in size
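In this cell-based qHTS, ARE-driven firefly luciferase in A549 cells reports Nrf2 activity; the luminescent signal after BugLite lysis is the measured value, with a prior CellTiter-Fluor read for cell health.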
S2 tox: Viability Counterscreen for Primary qHTS for Inhibitors of ATXN expression | 400,000 compounds, 0.49% hits | S2 cells (HEK-293 line with an ATXN2-luciferase reporter) viability, CellTiter-Fluor protease fluorescence, 24 h | Potency, µM (series often up to 56.7 µM), most hits filed as cytotoxic; further: nearly all actives have a fitted effect of over 40% in size
TGFb SMAD3 inh: qHTS for Inhibitors of TGF-b; HepG2 CAGA-GFP TGF-b/SMAD3 reporter, GFP fluorescence, 18 h; TGF-beta stimulated, 500 pg/mL final; 410,000 compounds, 1.2% hits; AID 588855, 2011; Potency, µM (highest dose often 46.1 µM), usual class: inhibitors; further: nearly all actives have a fitted effect of over 65% in size
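First, reporter cells (HEPG2 CAGA-GFP) rested 2 h at 37 degrees C. Next, compounds were pinned in and TGF-beta added to 500 pg/mL final. After 18 h, GFP was imaged per cell and summed per well.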
Large screens that a line does not name were inactive. A selection: hits, their analogues and other compounds. The true share with any hit is near 3.8%. The call rests on the fitted dose curve; in most records, active means well fitted curve in the direction sought with a large enough effect; inconclusive means small, poorly fitted or top-dose-only effect, or another doubt; inactive means no such curve, though single readings can be large; an effect the other way counts as inactive or inconclusive.

C/C(=N\NC(=O)c1ccc(Cl)c(Cl)c1)c1ccc(Br)s1	ATXN2 expr inh inconclusive, Nrf2 block 7.3µM
Cc1ccc(-c2csc3ncnc(SCC(=O)Nc4nnc(C)s4)c23)cc1	Nrf2 block inconclusive
CCCC(C)C(=O)Nc1nc(C)c(-c2csc(Nc3cc(Cl)ccc3C)n2)s1 (stereo not drawn)	Nrf2 block 23.1µM
COc1ccc(-n2cnnc2SCC(=O)Nc2cc(S(=O)(=O)N3CCCCC3)ccc2C)cc1	Nrf2 block inconclusive, TGFb SMAD3 inh inconclusive
COc1ccc(-n2nc(C(=O)NCC(=O)Nc3cccc(Cl)c3)c3ccccc3c2=O)cc1OC	ATXN2 expr inh inconclusive, Nrf2 block 14.6µM
CN(C)C(=O)COC(=O)c1ccccc1OCC(=O)Nc1ccc(Br)cc1	none (no result: ATXN2 expr inh, A549 tox, Nrf2 block, S2 tox)
C#CCN(C[C@@H](CC(C)C)NC(=O)OC(C)(C)C)S(=O)(=O)c1ccc(Br)cc1F	ATXN2 expr inh inconclusive, Nrf2 block inconclusive, S2 tox inconclusive, TGFb SMAD3 inh inconclusive
O=C(NCc1c(Cl)cccc1Cl)c1[nH]c(C(F)(F)F)nc1-c1ccccc1	TGFb SMAD3 inh inconclusive (no result: A549 tox, Nrf2 block)
O=S1(=O)C=C(Sc2nnc(-c3ccccc3)o2)c2ccccc21	ATXN2 expr inh 10µM, A549 tox inconclusive, HepG2 viability 14µM, Nrf2 block inconclusive, TGFb SMAD3 inh 10µM (no result: S2 tox)
C=CC[C@H](CC(=O)N(CCO)Cc1ccccc1)C(=O)N[C@H](COC(=O)[C@@H](CC=C)CC(=O)OC(C)(C)C)c1ccccc1	ATXN2 expr inh inconclusive, TGFb SMAD3 inh inconclusive (no result: S2 tox)
COc1ccc(Cl)cc1NC(=O)Cn1cc(S(=O)(=O)Cc2cccc(Cl)c2)c2ccccc21	TGFb SMAD3 inh inconclusive (no result: ATXN2 expr inh, S2 tox)
Nc1cc(-c2cccc(Br)c2)nn1Cc1ccccc1	none
CN1CC=C2C(C#N)=C(N)C(C#N)(C#N)[C@H](c3cccs3)[C@H]2C1	none
CNC(=O)COC(=O)c1cc(-c2ccccc2)nn1-c1ccccc1	none
CCOc1ccc(CN(CCc2ccc3c(c2)OCO3)Cc2cc(OC)c(OC)cc2OC)cc1	TGFb SMAD3 inh 11.2µM (no result: ATXN2 expr inh, S2 tox)
O=C(c1ccco1)N1CCN(CCCCOc2cccc3ccccc23)CC1	ATXN2 expr inh inconclusive, HepG2 viability 7.9µM, Nrf2 block inconclusive, S2 tox inconclusive, TGFb SMAD3 inh inconclusive
COc1cccc(N2CCN(c3nc(C)c(C)c(=O)[nH]3)CC2)c1	Nrf2 block inconclusive
COc1ccc(CC(N)c2csc(NC(=O)c3ccccc3OC)n2)cc1 (stereo not drawn)	ATXN2 expr inh 22µM, S2 tox inconclusive (no result: A549 tox, Nrf2 block)
COc1ccc2[nH]c3nc(SCc4nnc(-c5ccc(C)cc5)o4)nnc3c2c1	ATXN2 expr inh 20µM, Nrf2 block inconclusive (no result: S2 tox)
O=C(COc1ccc(Cl)cc1)NCCc1csc(-c2ccc(F)cc2)n1	ATXN2 expr inh inconclusive (no result: Nrf2 block)
CCCc1nnc(NC(=O)COC(=O)c2cc(C)nc3ccccc23)s1	none
COc1ccc(Nc2nc(S(=O)(=O)c3ccc(C)cc3)c(Cl)s2)cc1	ATXN2 expr inh inconclusive, Nrf2 block inconclusive, TGFb SMAD3 inh 11.2µM
CCOc1ccc(OCC)c(NC(=O)CCC(=O)N2CCOc3ccccc32)c1	none
Cc1cccc(CC(Cc2nc3ccccc3[nH]2)c2nc3ccccc3[nH]2)c1 (stereo not drawn)	ATXN2 expr inh inconclusive, A549 tox inconclusive, Nrf2 block 26µM, S2 tox inconclusive, TGFb SMAD3 inh inconclusive
COc1ccc(CN2CC[C@H]3C=CC[C@@H](C(=O)Nc4ccccc4)[C@H]3C2=O)cc1OC	none (no result: ATXN2 expr inh, A549 tox, Nrf2 block, S2 tox)
COc1ccc(/C=N/Nc2nccnc2Cl)cc1	HepG2 viability 7.9µM, Nrf2 block inconclusive
CCCCn1c(=N)n(CCCOc2ccc(F)cc2)c2ccccc21	HepG2 viability 13µM, TGFb SMAD3 inh 16µM (no result: ATXN2 expr inh, S2 tox)
Cc1cccc2sc(N(CCCN(C)C)C(=O)c3ccco3)nc12	ATXN2 expr inh inconclusive, Nrf2 block inconclusive
